HIV RNase H inh: HIV-1 RT RNase H inhibitors, primary screen, biochemical, fluorescence. inhibition, % at 10 µM. 65,000 tested, 1.9% active. AID 565, 2006. RT-RNase H RNA/DNA duplex cleavage. Gag-Pol polyprotein (Human immunodeficiency virus type 1 group M subtype B (isolate …; in the data active = inhibition above about 50%
An asterisk follows results filed as active. Shown is part of a subset that was picked to be rich in hits.

SMILES | HIV RNase H inh
CCn1c2ccccc2c2nnc(SCC(=O)N3CC(C)OC(C)C3)nc21 (stereo unspecified) | 0
CCCS(=O)(=O)N1CCCC(C(=O)NCCc2ccc(OC)c(OC)c2)C1 (stereo unspecified) | -8
CCn1c(=O)c2c3c(sc2n2c(SCc4ccc(F)cc4)nnc12)CCCC3 | 8
CCOC(=O)N1CCN(S(=O)(=O)c2cccc3ccc(C)nc23)CC1 | -23
NS(=O)(=O)c1ccc(NC(=O)COC(=O)CCNC(=O)NC23CC4CC(CC(C4)C2)C3)cc1 | 5
CCCCOc1ccccc1NC(=O)CC1SC(=NCC)N(CC)C1=O (stereo unspecified) | -9
O=c1cc(C(F)F)oc2c1ccc1ccccc12 | -14
COc1ccc(N2CCN(Cc3cc(=O)oc4c3ccc3ccccc34)CC2)cc1 | 54*
O=C(c1ccc(=O)oc1)N1CCOCC1 | 2
Cc1cc(C)c(S(=O)(=O)n2nc(C)c(Br)c2C)c(C)c1 | -18
COc1ccc(CN(Cc2ccccn2)C(=O)CN2C(=O)C(C)Oc3ccccc32)cc1 (stereo unspecified) | -6
CCn1c(Cc2ccccc2)nnc1SCC(=O)Nc1nnc(-c2ccccc2)s1 | 0
Cc1n[nH]c(C)c1S(=O)(=O)N(CC(=O)N1CCc2ccccc21)c1ccc(C(C)C)cc1 | 51*
CN(Cc1cccs1)C(=O)COc1ccc(-c2nnco2)cc1 | 0
c1ccc(-c2ccccc2-n2cnnn2)cc1 | -27
CCOC(=O)N1CCN(C(=O)c2ccc3c(c2)NC(=O)C(N2CCOCC2)S3)CC1 (stereo unspecified) | -8
COc1ccc(OC)c(S(N)(=O)=O)c1 | -13
O=C(OCC(F)(F)C(F)F)c1ccccc1C(=O)Oc1ccc(F)cc1F | -43
CCOC(=O)c1sc(-c2ccccc2)cc1N | -8
Cc1c(Cl)cccc1NC(=O)c1cc(C2CC2)on1 | -12
N#CC1=C(N)C(C#N)(C#N)[C@H](c2ccncc2)[C@H]2CN(C(=O)OCc3ccccc3)CC=C12 | 15
CCOC(=O)c1cc(-c2ccccc2)sc1N | 65*
O=C(O)CCc1ccc(-c2cccs2)n1NC(=O)c1ccc(O)cc1 | 51*
N#CC1=C(N)n2c(s/c(=C\c3ccco3)c2=O)=C(C#N)C1c1ccco1 (stereo unspecified) | 30
O=C(CSc1ccc2nnc(-c3ccccc3)n2n1)N1CCCCC1 | 3
SMILES | HIV RNase H inh
CCOc1ccc2cc(C#N)c(SCC(=O)NC(C)CC)nc2c1 (stereo unspecified) | 58*
O=C(COc1ccc(Cl)cc1)Nc1ccc2oc(-c3ccncc3)nc2c1 | -1
CCC(C(=O)NC1CCCCC1)N(CC1CCCO1)C(=O)CNS(=O)(=O)c1ccc(OC)cc1 (stereo unspecified) | -5
COc1cccc(N2C(=O)C3C(C2=O)C2C=CC3C23CC3)c1 (stereo unspecified) | 4
O=S(=O)(Nc1ccccc1Cl)c1ccc(F)cc1 | -6
CC1=C2C(CCS2(=O)=O)CC2(C1)C(=O)OC(C)(C)OC2=O (stereo unspecified) | -2
Cc1cc(C)n2nc(SCC(=O)c3cc(C)n(-c4cc(C)on4)c3C)nc2n1 | 2
CSC(=O)CC(=O)NC(=O)c1ccccc1 | -5
COC(=O)CCSCc1cn2cc(Cl)ccc2n1 | -12
O=C(c1ccco1)N1CCN(S(=O)(=O)c2cccc(C(F)(F)F)c2)CC1 | -6
O=C(NC1CCCC1)c1ccc2nc[nH]c2c1 | -5
COc1ccc2c(CC(=O)Nc3ccc(OC)c(NS(=O)(=O)c4ccc(F)cc4)c3)coc2c1 | 8
N=C1C(c2nc3ccccc3c(=O)[nH]2)=C(O)CN1CCO | -5
CCC(=NCCN1CCNCC1)C1=C(O)CC(C)(C)CC1=O | -7
CC(=O)Nc1nc(-c2ccc(Br)s2)cs1 | 26
CCOC(=O)c1sc(=S)n(-c2cc(F)ccc2F)c1N | 72*
COc1ccc(CC(C(=O)Nc2cccc(F)c2)c2nn[nH]n2)c(OC)c1 (stereo unspecified) | 5
COc1ccc(CCC(=O)Nc2ccc(-c3noc(-c4ccc(OC)c(OC)c4)n3)cc2)cc1 | 61*
CCOc1ccc2nc(NS(C)(=O)=O)sc2c1 | 55*
CCOc1ccc(CCNS(=O)(=O)c2cccc3nsnc23)cc1OCC | -9
CCCCOc1ccccc1NC(=O)CC1Nc2ccccc2NC1=O (stereo unspecified) | 69*
CCN(CCCNC(=O)CN(C)S(=O)(=O)c1ccc2c(c1)CCC(=O)N2)c1cccc(C)c1 | 6
O=C1NCN(c2ccccc2)C12CCN(c1nnnn1-c1ccccc1)CC2 | -17
CCN(CCCNS(=O)(=O)c1ccc2c(c1)CCN2C(C)=O)c1cccc(C)c1 | 4
CSCC[C@H](NC(=O)C1CCN(S(=O)(=O)c2ccc(C)cc2)CC1)C(=O)NCc1ccco1 | 4
SMILES | HIV RNase H inh
O=C1CC(Sc2nnc(-c3ccccc3O)o2)C(=O)N1c1ccccc1 (stereo unspecified) | 55*
Cc1ccc(CNC(=O)C2CCN(S(=O)(=O)N3CCOCC3)CC2)cc1 | -6
N=C1C=CC=C2C1=NC1(CCCCC1)N2O | 7
O=C(Nc1cccc(F)c1)c1c(F)c(F)c(F)c(F)c1F | -3
CC(=O)c1cccc(NC(=O)N2CCCC2C(=O)NC2CCCCC2)c1 (stereo unspecified) | -5
CCOC(=O)c1nn(-c2ccccc2C)c(=O)c(C#N)c1C | 1
C/C(Cl)=C/Cn1c(SCCN2CCOCC2)nc2c1c(=O)[nH]c(=O)n2C | 6
O=C(Nc1nc(-c2ccccc2)cs1)c1ccc(Br)o1 | 66*
CCOC(=O)c1c(/N=C/N(C)C)sc(C(=O)OC)c1C | -10
Cc1cc(C)cc(N(CC(=O)NCc2ccco2)S(=O)(=O)c2c(C)noc2C)c1 | -3
COc1cccc(-c2cc(C(F)(F)F)nc(N3CCCCC3)n2)c1 | 2
CCc1nnc(NC(=O)c2ccc(S(=O)(=O)N(CCOC)CCOC)cc2)o1 | 7
Cn1c(C(=O)NCc2ccccn2)cc2c(=O)n(C)c3ccccc3c21 | -11
c1ccc2c(c1)OCC(c1nnc3n1-c1ccccc1SC3)O2 (stereo unspecified) | -27
COC(=O)c1ccc(CSc2nnc(-c3ccncc3)o2)o1 | -9
O=C(C1CCCN1C(=O)c1cccs1)N1CCN(Cc2ccc3c(c2)OCO3)CC1 (stereo unspecified) | -3
COC(=O)Cc1cc(=O)[nH]c(/N=C(/NC(=O)c2ccccc2)Nc2ccccc2C)n1 | 53*
COc1ccc(-n2nc3cc(C)c(NC(=O)c4cccnc4)cc3n2)cc1 | -9
CCOC(=O)CSC1=C(C#N)C(c2ccc(OC)cc2)C2=C(CC(C)(C)CC2=O)N1 (stereo unspecified) | 1
O=C(NCc1ccco1)c1sc(=S)n2c1[nH]c(=O)c1ccccc12 | 58*
NC(=O)c1sc2nc3c(c(-c4ccco4)c2c1N)CCC3 | -64
O=C(c1cc(-c2cccs2)on1)N1CCN(c2ccccc2)CC1 | 57*
COc1ccc2nc(NCCCNC(=O)c3cc(OC)c(OC)c(OC)c3)c(C#N)cc2c1 | 2
CC1CCN(C(=O)CSc2nnc(Cc3cc(=O)[nH]c(=O)[nH]3)n2-c2ccc(Cl)cc2)CC1 | -6
O=S(=O)(Cc1ccccc1)N1CCC(c2nc(-c3cccs3)no2)CC1 | 15
O=C1CCCc2c1[nH]c1ccccc21 | 26
CCn1c(N)c(C(=O)NCC2CCCO2)sc1=S (stereo unspecified) | -3
NC(=O)c1c(-c2cccs2)csc1N | 80*
Cc1nn(C)cc1C1C2=C(CC(C)(C)CC2=O)OC2=C1C(=O)CC(C)(C)C2 | 7
